{"source": "PubChem BioAssay (NCATS)", "key": {"[1]": {"assay": "Primary qHTS for inhibitors of nuclear receptor binding SET domain protein 2 (NSD2) in an isogenic RCH-ACV NSD2 p.E1099K mutant (9B) (AID 1645876); also: nearly all actives have a fitted effect of over 70% in size; also: potency is read from the fitted curve at half-maximal effect"}, "[2]": {"assay": "Primary qHTS for inhibitors of nuclear receptor binding SET domain protein 2 (NSD2) in an RCH-ACV wild type WT cells (2C) (AID 1645877); also: nearly all actives have a fitted effect of over 70% in size; also: potency is read from the fitted curve at half-maximal effect"}, "[3]": {"target": "Glutathione peroxidase 1 (Homo sapiens) (UniProt P07203)", "sequence (P07203 whole entry, looked up)": "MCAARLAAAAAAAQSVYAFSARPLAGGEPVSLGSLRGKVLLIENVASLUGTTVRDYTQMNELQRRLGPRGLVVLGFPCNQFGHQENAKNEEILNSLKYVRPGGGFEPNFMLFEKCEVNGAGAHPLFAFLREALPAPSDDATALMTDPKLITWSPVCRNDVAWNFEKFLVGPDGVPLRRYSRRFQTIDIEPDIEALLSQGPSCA", "assay": "Primary qHTS Assay for Inhibitors of Recombinant Selenoprotein Glutathione Peroxidase 1 (GPX1) (AID 1845191); also: nearly all actives have a fitted effect of over 65% in size", "method_in_brief": "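GPX1 10 nM, GR 100 nM, GSH 1 mM, NADPH 0.5 mM, CHP 0.5 mM (final). 30-min cpd preincubation, RT. Ex340/Em450 read t=0, t=15 min.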"}}, "note": "Where “and” joins values, the source holds several entries; their conditions need not be identical. Identical values can stand only once. Results filed as inconclusive are left out. Where a call stands in place of a potency, no number is given. Values without a mark were called inactive. Calls of active or inactive are those of the source. Calls follow the shape of the dose curve; as a rule, active = well fitted curve in the direction sought with a large enough effect; inconclusive = small, poorly fitted or top-dose-only effect, or another doubt; inactive = no such curve, though single readings can be large; an effect the other way counts as inactive or inconclusive. Where a SMILES comes first, the peptide text is derived from it. [ ]: non-standard residue; d: D form. ξ: configuration not given here. ξPhe(βξ-Me) = CC(c1ccccc1)C(N)C(=O)O; GABA = NCCCC(=O)O", "data": [{"smiles": "C=CC(C)(C)c1[nH]c2cc3c(cc2c1CC1NC(=O)C2CCCN2C1=O)C=CC(C)(C)O3", "note": "(centres undefined)", "values": [{"measurement": "Potency", "setting": "[1]", "result": "inactive"}, {"measurement": "Potency", "setting": "[2]", "result": "inactive"}, {"measurement": "Potency", "setting": "[3]", "result": "inactive"}]}, {"smiles": "CC(=O)OC1C[C@@]2(C)[C@@H](CC[C@@H](C)[C@]23Cc2c(O)cc4c(c2O3)CNC4=O)C(C)(C)[C@@H]1O", "note": "(some centres undefined)", "values": [{"measurement": "Potency", "setting": "[1]", "result": "inactive"}, {"measurement": "Potency", "setting": "[2]", "result": "inactive"}, {"measurement": "Potency", "setting": "[3]", "result": "inactive"}]}, {"smiles": "OC[C@H]1O[C@@H](OCCc2ccc(O)cc2)[C@H](O[C@@H]2OC[C@](O)(CO)[C@H]2O)[C@@H](O)[C@@H]1O", "values": [{"measurement": "Potency", "setting": "[1]", "result": "inactive"}, {"measurement": "Potency", "setting": "[2]", "result": "inactive"}, {"measurement": "Potency", "setting": "[3]", "result": "inactive"}]}, {"smiles": "COc1c2c(c(C)c3c1C(=O)OC3)O[C@@]1(C)CCC3(C(C)(C)O)OC(=O)CC[C@]3(C)[C@H]1C2", "note": "(some centres undefined)", "values": [{"measurement": "Potency", "setting": "[1]", "result": "inactive"}, {"measurement": "Potency", "setting": "[2]", "result": "inactive"}, {"measurement": "Potency", "setting": "[3]", "result": "inactive"}]}, {"smiles": "COC(=O)c1c(C)cc(OC(=O)c2c(C)cc(OC)cc2OC)cc1O[C@@H]1O[C@H](CO)[C@@H](O)[C@H](O)[C@H]1O", "values": [{"measurement": "Potency", "setting": "[1]", "result": "inactive"}, {"measurement": "Potency", "setting": "[2]", "result": "inactive"}, {"measurement": "Potency", "setting": "[3]", "result": "inactive"}]}, {"smiles": "CN1c2ccccc2C(=O)N2CCC3c4ccccc4NC3C21", "note": "(centres undefined)", "values": [{"measurement": "Potency", "setting": "[1]", "result": "2.26 µM (active)"}, {"measurement": "Potency", "setting": "[2]", "result": "2.01 µM (active)"}, {"measurement": "Potency", "setting": "[3]", "result": "inactive"}]}, {"smiles": "OC[C@H]1O[C@@H](OCCc2ccccc2)[C@H](O[C@@H]2OC[C@](O)(CO)[C@H]2O)[C@@H](O)[C@@H]1O", "values": [{"measurement": "Potency", "setting": "[1]", "result": "inactive"}, {"measurement": "Potency", "setting": "[2]", "result": "inactive"}, {"measurement": "Potency", "setting": "[3]", "result": "inactive"}]}, {"smiles": "C[C@H]1CC[C@@H]2N(C1)C[C@@H]1[C@H]([C@@H](O)[C@H](O)[C@]3(O)[C@H]1C[C@@]14OC5(O)[C@@H](C[C@@H](O)[C@@H]31)[C@]4(C)CC[C@@H]5O)[C@]2(C)O", "values": [{"measurement": "Potency", "setting": "[1]", "result": "inactive"}, {"measurement": "Potency", "setting": "[2]", "result": "inactive"}, {"measurement": "Potency", "setting": "[3]", "result": "inactive"}]}, {"smiles": "COC(=O)C12CCC(C)C(C)C1C1=CCC3C4(C)CCC(OC(C)=O)C(C)(C)C4CCC3(C)C1(C)CC2", "note": "(centres undefined)", "values": [{"measurement": "Potency", "setting": "[1]", "result": "inactive"}, {"measurement": "Potency", "setting": "[2]", "result": "inactive"}, {"measurement": "Potency", "setting": "[3]", "result": "inactive"}]}, {"smiles": "C=C1C(OC(=O)/C(C)=C\\C)[C@@]23CCC4[C@@](C)(CCC[C@@]4(C)C(=O)O)C2CC[C@H]1C3OC(C)=O", "note": "(some centres undefined)", "values": [{"measurement": "Potency", "setting": "[1]", "result": "inactive"}, {"measurement": "Potency", "setting": "[2]", "result": "inactive"}, {"measurement": "Potency", "setting": "[3]", "result": "inactive"}]}, {"smiles": "CC1(C)CC[C@]2(C(=O)O[C@@H]3O[C@H](CO)[C@@H](O)[C@H](O)[C@H]3O)CC[C@]3(C)C(=CCC4[C@@]5(C)CC[C@H](O[C@@H]6O[C@H](C(=O)O)[C@@H](O)[C@H](O)[C@H]6O)C(C)(C)C5CC[C@]43C)C2C1", "note": "(some centres undefined)", "values": [{"measurement": "activity change, negative = viability loss", "setting": "[1]", "result": "-3.82% [at 9.23 µM]"}, {"measurement": "activity change, negative = cell killing", "setting": "[2]", "result": "4.17% [at 9.23 µM]"}, {"measurement": "Potency", "setting": "[3]", "result": "inactive"}]}, {"smiles": "CC1NC(=O)CCCNC(=O)C(Cc2c[nH]c3ccccc23)NC(=O)C(C)NC(=O)C(C(C)C)NC(=O)C(C(C)c2ccccc2)NC(=O)C(C(C)C)NC1=O", "note": "(stereo not drawn) (cyclo([GABA]AV[ξPhe(βξ-Me)]VAW); configuration not given here)", "values": [{"measurement": "Potency", "setting": "[1]", "result": "inactive"}, {"measurement": "Potency", "setting": "[2]", "result": "inactive"}, {"measurement": "Potency", "setting": "[3]", "result": "inactive"}]}, {"smiles": "COC(=O)C[C@H]1C(C)(C)[C@H](OC(C)=O)C2CC3=C4CC(=O)O[C@@H](c5ccoc5)[C@]4(C)CCC3[C@@]1(C)C2=O", "note": "(some centres undefined)", "values": [{"measurement": "Potency", "setting": "[1]", "result": "inactive"}, {"measurement": "Potency", "setting": "[2]", "result": "inactive"}, {"measurement": "Potency", "setting": "[3]", "result": "inactive"}]}, {"smiles": "CC1=C(CO)C(=O)O[C@@H]([C@@H](C)[C@H]2CC[C@H]3[C@@H]4C[C@H]5O[C@]56[C@@H](O)C=CC(=O)[C@]6(C)[C@H]4CC[C@]23C)C1", "values": [{"measurement": "Potency", "setting": "[1]", "result": "448 nM (active) and 263 nM (active)"}, {"measurement": "Potency", "setting": "[2]", "result": "709 nM (active) and 263 nM (active)"}, {"measurement": "Potency", "setting": "[3]", "result": "inactive"}]}, {"smiles": "CC(=O)N[C@H]1[C@H](O[C@H]2CC[C@@]3(C)C(CC[C@]4(C)C3CC=C3[C@@H]5CC(C)(C)CC[C@]5(C(=O)OC5OCC(O)C(O)C5O)CC[C@]34C)C2(C)C)O[C@H](COC2OC(C)C(O)C(OC3OC(C)C(O)C(O)C3O)C2O)[C@@H](O)[C@@H]1O", "note": "(some centres undefined)", "values": [{"measurement": "outcome", "setting": "[1]", "result": "inactive [at 9.23 µM]"}, {"measurement": "activity change, negative = cell killing", "setting": "[2]", "result": "1.82% [at 9.23 µM]"}, {"measurement": "Potency", "setting": "[3]", "result": "inactive"}]}, {"smiles": "CC[C@H]1OC(=O)[C@H](C)[C@@H](O[C@H]2C[C@@](C)(OC)[C@@H](O)[C@H](C)O2)[C@H](C)[C@@H](O[C@@H]2O[C@H](C)C[C@H](N(C)C)[C@H]2O)[C@](C)(O)C[C@@H](C)C(=O)[C@H](C)[C@H]2OC(=O)O[C@@]21C", "values": [{"measurement": "Potency", "setting": "[1]", "result": "inactive"}, {"measurement": "Potency", "setting": "[2]", "result": "inactive"}, {"measurement": "Potency", "setting": "[3]", "result": "inactive"}]}, {"smiles": "CC(=O)OC1CC2(C)C3=CCC4(C)C5C(O)C(O)C(C(C)C)C5(C)CCC4(C)C3CCC2C(C)(C)C1OC1OC(CO)C(O)C(O)C1O", "note": "(centres undefined)", "values": [{"measurement": "Potency", "setting": "[1]", "result": "inactive"}, {"measurement": "Potency", "setting": "[2]", "result": "inactive"}, {"measurement": "Potency", "setting": "[3]", "result": "inactive"}]}, {"smiles": "C=C1CC23CC1CCC2C12OC(=O)C(C)(CCC1O)C2C3C(=O)O", "note": "(centres undefined)", "values": [{"measurement": "Potency", "setting": "[1]", "result": "inactive"}, {"measurement": "Potency", "setting": "[2]", "result": "inactive"}, {"measurement": "Potency", "setting": "[3]", "result": "inactive"}]}, {"smiles": "C/C=C1\\[C@H](OC2OC(COC3OC(CO)C(O)C(O)C3O)C(O)C(O)C2O)OC=C(C(=O)OC)[C@H]1CC(=O)OCCc1ccc(O)cc1", "note": "(some centres undefined)", "values": [{"measurement": "Potency", "setting": "[1]", "result": "inactive"}, {"measurement": "Potency", "setting": "[2]", "result": "inactive"}, {"measurement": "Potency", "setting": "[3]", "result": "inactive"}]}, {"smiles": "O=C(/C=C\\c1ccc(O)cc1)N[C@@H](Cc1ccc(O)cc1)C(=O)O", "values": [{"measurement": "Potency", "setting": "[1]", "result": "inactive"}, {"measurement": "Potency", "setting": "[2]", "result": "inactive"}, {"measurement": "Potency", "setting": "[3]", "result": "inactive"}]}, {"smiles": "Cc1cc(O)cc(O[C@@H]2O[C@H](CO)[C@@H](O)[C@H](O)[C@H]2O)c1", "values": [{"measurement": "Potency", "setting": "[1]", "result": "inactive"}, {"measurement": "Potency", "setting": "[2]", "result": "inactive"}, {"measurement": "Potency", "setting": "[3]", "result": "inactive"}]}, {"smiles": "O=C1NC(Cc2ccccc2)C(=O)N2CCCC12", "note": "(centres undefined)", "values": [{"measurement": "Potency", "setting": "[1]", "result": "inactive"}, {"measurement": "Potency", "setting": "[2]", "result": "inactive"}, {"measurement": "Potency", "setting": "[3]", "result": "inactive"}]}, {"smiles": "COC(=O)C1=COC(O[C@@H]2O[C@H](CO)[C@@H](O)[C@H](O)[C@H]2O)[C@H]2[C@@H]1[C@H](OC(=O)CCc1ccc(O)cc1)C[C@]2(C)O", "note": "(some centres undefined)", "values": [{"measurement": "Potency", "setting": "[1]", "result": "inactive"}, {"measurement": "Potency", "setting": "[2]", "result": "inactive"}, {"measurement": "Potency", "setting": "[3]", "result": "inactive"}]}]}
